Inconclusive results are not listed. Entries that show only a call come without a potency. A number with no mark means an inactive call. Activity calls are given as the source filed them. Unless noted, calls come from the whole dose curve.
System: not listed separately
Assay: Primary qHTS for Vero E6 cytotoxicity: counterscreen for inhibitors of SARS-S pseudo-typed particle cell entry (AID 1479150)
Settings: cell viability; series mostly up to 57.1 µM

| SMILES | Potency |
| --- | --- |
| CCCC(=O)OC(C(Cl)(Cl)Cl)P(=O)(OC)OC (centres undefined) | inactive |
| CN1[C@H]2CC[C@@H]1[C@@H](C(=O)O)[C@@H](OC(=O)c1ccccc1)C2 | inactive |
| CCCCNCC(O)c1ccc(O)cc1 (centres undefined) | inactive |
| O=[N+]([O-])c1cc(I)c(O)c(I)c1 | inactive |
| COc1ccc(OC)c(C(O)C(C)N)c1 (centres undefined) | inactive |
| O=[N+]([O-])C(Br)(CO)CO | inactive |
| CCC1(CC)C(=O)NC(=O)N(C)C1=O | inactive |
| CCOC(=O)c1ccccc1C(=O)OCC | inactive |
| CC(N)Cc1ccc(O)cc1 (centres undefined) | inactive |
| O=S(=O)(O)c1cc(O)ccc1O | inactive |
| CCNCC(O)c1cccc(O)c1 (centres undefined) | inactive |
| Cc1ccccc1-n1c(CF)nc2ccc(N)cc2c1=O | inactive |
| C[C@]12CCC(=O)C=C1C=C[C@@H]1[C@@H]2CC[C@@]2(C)[C@H]1CC[C@@]2(O)CCC(=O)O | inactive |
| COc1cc2c(cc1OC)[C@@]13CCN4CC5=CCO[C@H]6CC(=O)N2[C@H]1[C@H]6[C@H]5C[C@H]43 | inactive |
| CCN(CC)C(=O)N[C@H]1C[C@@H]2c3cccc4[nH]cc(c34)C[C@H]2N(C)C1 | inactive |
| CCC(=O)O[C@@](Cc1ccccc1)(c1ccccc1)[C@@H](C)CN(C)C | inactive |
| CC[N+](C)(CC)CCOC(=O)C(O)(c1ccccc1)c1ccccc1 | inactive |
| O=C(O)C(Cl)(Cl)Cl | inactive |

Target: Cytochrome P450 2D6 (Homo sapiens) (UniProt P10635)
Sequence (P10635 whole entry, looked up): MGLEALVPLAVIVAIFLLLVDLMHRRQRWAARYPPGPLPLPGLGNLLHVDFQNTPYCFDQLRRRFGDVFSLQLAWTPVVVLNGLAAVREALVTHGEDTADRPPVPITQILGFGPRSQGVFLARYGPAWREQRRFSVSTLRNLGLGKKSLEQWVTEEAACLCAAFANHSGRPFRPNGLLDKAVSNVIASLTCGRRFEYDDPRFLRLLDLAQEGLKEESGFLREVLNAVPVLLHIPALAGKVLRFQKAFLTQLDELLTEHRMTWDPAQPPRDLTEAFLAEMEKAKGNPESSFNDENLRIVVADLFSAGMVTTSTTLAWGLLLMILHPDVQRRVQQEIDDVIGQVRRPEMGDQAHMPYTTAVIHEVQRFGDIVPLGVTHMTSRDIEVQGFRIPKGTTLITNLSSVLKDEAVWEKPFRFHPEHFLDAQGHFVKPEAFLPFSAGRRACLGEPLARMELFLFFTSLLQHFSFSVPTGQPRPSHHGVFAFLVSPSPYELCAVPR
Assay: Cytochrome P450 family 2 subfamily D member 6 (CYP2D6) small molecule antagonists: luciferase biochemical (cell-free) qHTS assay (AID 1645840; active = well fitted inhibition curve with a large enough effect in the repeat runs; note: nearly all actives have a fitted effect of over 55% in size; note: potency is the fitted concentration of half-maximal effect)
Settings: P450-Glo CYP2D6 enzyme, luciferin luminescence, 1 h; series mostly up to 57.4 µM
Procedure, shortened: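 P450-Glo CYP2D6 system: proluciferin substrate converted by enzyme to luciferin, read by luminescence proportional to activity. Enzyme-substrate mix with compound 10 min at room temperature, then NADPH regeneration 1 h before detection reagent.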

| SMILES | Potency |
| --- | --- |
| NCC(O)c1cccc(O)c1 (centres undefined) | inactive |
| ClC1C(Cl)C(Cl)C(Cl)C(Cl)C1Cl (centres undefined) | inactive |
| CC1CCC(C(C)C)C(OC(=O)c2ccccc2N)C1 (centres undefined) | inactive |
| CCCCNCC(O)c1ccc(O)cc1 (centres undefined) | 9.52 µM (active) |
| O=[N+]([O-])c1cc(I)c(O)c(I)c1 | inactive |
| COc1ccc(OC)c(C(O)C(C)N)c1 (centres undefined) | inactive |
| O=[N+]([O-])C(Br)(CO)CO | inactive |
| CCOC(=O)c1ccccc1C(=O)OCC | inactive |
| CCNCC(O)c1cccc(O)c1 (centres undefined) | inactive |

System: not listed separately
Assay: Cytotoxicity counterscreen for inhibitors of SARS-CoV-2 cell entry (AID 1645845); note: nearly all actives have a fitted effect of over 50% in size
Settings: cell viability (SARS-CoV-2 entry assay cells); series mostly up to 57.1 µM
Procedure, shortened: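 Counterscreen run in the same HEK293-ACE2 line as the pseudotyped-particle entry assay, without particles. Viability after 48 h at 37 C was read as ATP luminescence, scaled between cell-containing and cell-free wells.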

| SMILES | outcome | activity change, negative = cytotoxicity |
| --- | --- | --- |
| O=C(C[C@@H]1NCCC[C@H]1O)Cn1cnc2cc(Br)c(Cl)cc2c1=O | inactive | – |
| O=C(OCCN1CCCCC1)C(O)(c1ccccc1)c1ccccc1 | inactive | – |
| FC(F)OC(F)(F)C(F)Cl (centres undefined) | inactive | – |
| C=CC[C@]1(O)CC[C@H]2[C@@H]3CCC4=CCCC[C@@H]4[C@H]3CC[C@@]21C | inactive | – |
| C[C@@H](CO)NC(=O)[C@@H]1C=C2c3cccc4[nH]cc(c34)C[C@H]2N(C)C1 | inactive | – |
| CCNC1(c2cccs2)CCCCC1=O (centres undefined) | inactive | – |
| O=P(O)(O)C(Cl)(Cl)P(=O)(O)O | – | 3.8% [at 5.25 µM] |
| CCC1C(C)=NN=C(c2ccc(OC)c(OC)c2)c2cc(OC)c(OC)cc21 (centres undefined) | inactive | – |
| C[C@@H]([C@H](O)c1ccccc1)N(C)C | inactive | – |
| c1ccc2sc(SNC3CCCCC3)nc2c1 | inactive | – |
| O=C1C[C@@H]2OCC=C3CN4CC[C@]56c7ccccc7N1[C@H]5[C@H]2[C@H]3C[C@H]46 | inactive | – |
| NCC(O)c1cccc(O)c1 (centres undefined) | inactive | – |
| CCOc1ccc2c3c1O[C@H]1[C@@H](O)C=C[C@H]4[C@@H](C2)N(C)CC[C@@]341 | inactive | – |
| ClC1C(Cl)C(Cl)C(Cl)C(Cl)C1Cl (centres undefined) | inactive | – |
| CC(C)CCON=O | inactive | – |
| CCCCCCCCCC(=O)O[C@H]1CC[C@H]2[C@@H]3CCC4=CC(=O)CC[C@]4(C)[C@H]3CC[C@]12C | inactive | – |

| SMILES | outcome | activity change, negative = cytotoxicity |
| --- | --- | --- |
| C[N+]1(C)CCCCC1COC(=O)C(O)(c1ccccc1)c1ccccc1 (centres undefined) | inactive | – |
| CC1CCC(C(C)C)C(OC(=O)c2ccccc2N)C1 (centres undefined) | inactive | – |
| CC(C)(O)[C@@H]1[C@H]2OC(=O)[C@@H]1[C@]1(O)C[C@H]3O[C@]34C(=O)O[C@H]2[C@]14C | inactive | – |
| CCCC(=O)OC(C(Cl)(Cl)Cl)P(=O)(OC)OC (centres undefined) | inactive [at 114 µM] | – |
| CN1[C@H]2CC[C@@H]1[C@@H](C(=O)O)[C@@H](OC(=O)c1ccccc1)C2 | inactive | – |
| CCCCNCC(O)c1ccc(O)cc1 (centres undefined) | inactive | – |
| O=[N+]([O-])c1cc(I)c(O)c(I)c1 | inactive | – |
| COc1ccc(OC)c(C(O)C(C)N)c1 (centres undefined) | inactive | – |
| O=[N+]([O-])C(Br)(CO)CO | inactive | – |
| CCC1(CC)C(=O)NC(=O)N(C)C1=O | inactive | – |
| CCOC(=O)c1ccccc1C(=O)OCC | inactive | – |
| CC(N)Cc1ccc(O)cc1 (centres undefined) | inactive | – |
| O=S(=O)(O)c1cc(O)ccc1O | inactive | – |
| CCNCC(O)c1cccc(O)c1 (centres undefined) | inactive | – |
| Cc1ccccc1-n1c(CF)nc2ccc(N)cc2c1=O | inactive | – |
| C[C@]12CCC(=O)C=C1C=C[C@@H]1[C@@H]2CC[C@@]2(C)[C@H]1CC[C@@]2(O)CCC(=O)O | inactive | – |

— PubChem BioAssay (NCATS)
